Results as given in PubChem BioAssay (NCATS).
Results filed as inconclusive are left out. Calls of active or inactive are those of the source. Calls follow the shape of the dose curve; as a rule, active = well fitted curve in the direction sought with a large enough effect; inconclusive = small, poorly fitted or top-dose-only effect, or another doubt; inactive = no such curve, though single readings can be large; an effect the other way counts as inactive or inconclusive.

assay: Quantitative highthroughput screen to assess conditional lethalithy of NOMO1 cells grown in RPMI1640 with untreated serum (RPMI+s) (AID 1963876); settings: NOMO1 AML cells in RPMI+serum, CellTiter-Glo viability, 48 h; series mostly up to 45.8 µM; viability: at the top concentration;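 also: 100% = DMSO wells and 0% = empty wells without cells; nearly all actives have a fitted effect of over 35% in size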
How it was run: (§1)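 Each medium arm—HPLM with 10% dialyzed FBS, or RPMI1640 with 5 mM glucose and 10% untreated or dialyzed FBS—was screened against an 11-point, 3-fold compound titration for 48 h at 37 °C, with CellTiter-Glo luminescence as endpoint.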

SMILES | viability
CCCCCC[C@H]1C(=O)O[C@H](C)[C@H](NC(=O)c2cccc(NC=O)c2O)C(=O)O[C@@H](C)[C@@H]1OC(=O)CC(C)C | 84% (inactive)
Cc1cc(SCc2sc(-c3ccc(C(F)(F)F)c(F)c3)nc2C)ccc1OCC(=O)O | 98.2% (inactive)
CC(C)c1cccc(C(C)C)c1O | 94.5% (inactive)
C#CC1(O)CCC2C3CCC4=CC(=O)CCC4(C)C3CCC21C (stereo not given) | 97.6% (inactive)

assay: Quantitative highthroughput screen to assess conditional lethalithy of NOMO1 cells grown in RPMI1640 with dialyzed fetal bovine serum (RPMI+ds) (AID 1963877); settings: NOMO1 in RPMI+dialyzed FBS viability, ATP luminescence, 48 h; series mostly up to 45.8 µM; viability: at the top concentration; also: nearly all actives have a fitted effect of over 30% in size; also: potency is read from the fitted curve at half-maximal effect;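 as to viability: 100% = DMSO control wells and 0% = empty wells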
How it was run: as §1

SMILES | viability | Potency
O=C(O)C(=O)c1cn(Cc2ccccc2)c2ccc(-c3ccc(OC(F)(F)F)cc3)cc12 | 93.2% (inactive) | 
CN(C)[C@@H]1C(=O)C(C(N)=O)=C(O)[C@@]2(O)C(=O)C3=C(O)c4c(O)cccc4[C@@](C)(O)[C@H]3C[C@@H]12 | 96% (inactive) | 
CCCCCC[C@H]1C(=O)O[C@H](C)[C@H](NC(=O)c2cccc(NC=O)c2O)C(=O)O[C@@H](C)[C@@H]1OC(=O)CC(C)C | 78.2% (inactive) | 
Cc1cc(SCc2sc(-c3ccc(C(F)(F)F)c(F)c3)nc2C)ccc1OCC(=O)O | 104% (inactive) | 
CC(C)c1cccc(C(C)C)c1O | 88.8% (inactive) | 
O=c1[nH]c2ccccc2n1CCCN1CCC(n2c(=O)[nH]c3cc(Cl)ccc32)CC1 | 85.8% (inactive) | 
C#CC1(O)CCC2C3CCC4=CC(=O)CCC4(C)C3CCC21C (stereo not given) | 105% (inactive) | 
COc1ccc2c(c1OC)CN1CCc3cc4c(cc3C1C2)OCO4 (stereo not given) |  | 1660 nM (active)
CNC(=O)c1ccc(N2C(=S)N(c3ccc(C#N)c(C(F)(F)F)c3)C(=O)C23CCC3)cc1F | 104% (inactive) | 

assay: Quantitative highthroughput screen to assess conditional lethalithy of NOMO1 cells grown in Human Plasma-Like Medium with dialyzed fetal bovine serum (HPLM+ds) (AID 1963878); settings: NOMO1 AML cells in HPLM+ds, CellTiter-Glo viability, 48 h; series mostly up to 45.8 µM; viability: at the top concentration;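 also: 100% = DMSO wells and 0% = empty wells on each plate; nearly all actives have a fitted effect of over 35% in size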
How it was run: as §1

SMILES | viability
O=C(O)C(=O)c1cn(Cc2ccccc2)c2ccc(-c3ccc(OC(F)(F)F)cc3)cc12 | 97.1% (inactive)
CN(C)[C@@H]1C(=O)C(C(N)=O)=C(O)[C@@]2(O)C(=O)C3=C(O)c4c(O)cccc4[C@@](C)(O)[C@H]3C[C@@H]12 | 105% (inactive)
CC(C)c1cccc(C(C)C)c1O | 97.9% (inactive)
Cn1cc(C2=C(c3cn(C4CCN(Cc5ccccn5)CC4)c4ccccc34)C(=O)NC2=O)c2ccccc21 | 115% (inactive)
CCNC(=O)CC1N=C(c2ccc(Cl)cc2)c2cc(OC)ccc2-n2c(C)nnc21 (stereo not given) | 72.7% (inactive)
C#CC1(O)CCC2C3CCC4=CC(=O)CCC4(C)C3CCC21C (stereo not given) | 102% (inactive)
CNC(=O)c1ccc(N2C(=S)N(c3ccc(C#N)c(C(F)(F)F)c3)C(=O)C23CCC3)cc1F | 110% (inactive)
